High-throughput results: PubChem, National Center for Advancing Translational Sciences (NCATS)
Integrin act MD: qHTS for Activators of Integrin-Mediated Alleviation for Muscular Dystrophy; alpha7betagal myoblasts, beta-gal FDG fluorescence, 48 h; Potency, µM (titrated, usually from 38.3 µM), hits mostly activators; hit rate 0.064% among 350,000; further: nearly all actives have a fitted effect of over 60% in size
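alpha7betagal+/- myoblasts (passage 13, 250/well) treated 48 h at 37C with compounds at 1:260 dilution of DMSO stock. Lysed, then beta-galactosidase activity read as FDG fluorescence (ex 480/em 540) after 30 min, with pre-read for autofluorescence.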
GALK inhibitor: qHTS Assay for Inhibitors of Human Galactokinase (GALK); P51570; Purified GALK, Kinase-Glo residual ATP luminescence; Potency, µM (highest dose often 57.5 µM), hits mostly inhibitors; hit rate 0.007% among 270,000; AID 1868, 2009
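Human GALK (5 nM) with 35 uM ATP and 100 uM galactose in 20 mM HEPES pH 8.0, 5 mM MgCl2, 60 mM NaCl, 1 mM DTT, 0.01% BSA. After 1 h at room temperature, leftover ATP was read by Kinase-Glo Plus luminescence.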
LDHA block: qHTS assay for inhibitors of human lactate dehydrogenase | AID 1347041, 2019 | hit rate 0.15% among 480,000 | purified LDHA, NADH/diaphorase-resazurin fluorescence; stronger effect = lower value | L-lactate dehydrogenase A chain (Homo sapiens), P00338 | activity change, % (values are at about 110 or 230 µM); in the data active means activity change below about -30%; inconclusive means mostly about -25% to -30%
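Remaining NADH was detected by diaphorase (0.133 mg/mL) converting 37 µM resazurin to fluorescent resorufin, read at 0 and 20 minutes. The preceding 5-minute room-temperature reaction used 2 nM LDHA, 0.2 mM sodium pyruvate and 0.06 mM NADH at pH 7.4.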
TrxR1 substrate: qHTS Assay for Substrates of Mammalian Selenoprotein Thioredoxin Reductase 1 (TrxR1): qHTS | Potency, µM (highest dose often 114 µM) | hit rate 0.01% among 390,000 | Thioredoxin reductase 1, cytoplasmic (Rattus norvegicus), O89049 | purified TrxR1 substrate turnover, NADPH consumption readout; further: nearly all actives have a fitted effect of over 50% in size
Target sequence (O89049 whole entry, looked up): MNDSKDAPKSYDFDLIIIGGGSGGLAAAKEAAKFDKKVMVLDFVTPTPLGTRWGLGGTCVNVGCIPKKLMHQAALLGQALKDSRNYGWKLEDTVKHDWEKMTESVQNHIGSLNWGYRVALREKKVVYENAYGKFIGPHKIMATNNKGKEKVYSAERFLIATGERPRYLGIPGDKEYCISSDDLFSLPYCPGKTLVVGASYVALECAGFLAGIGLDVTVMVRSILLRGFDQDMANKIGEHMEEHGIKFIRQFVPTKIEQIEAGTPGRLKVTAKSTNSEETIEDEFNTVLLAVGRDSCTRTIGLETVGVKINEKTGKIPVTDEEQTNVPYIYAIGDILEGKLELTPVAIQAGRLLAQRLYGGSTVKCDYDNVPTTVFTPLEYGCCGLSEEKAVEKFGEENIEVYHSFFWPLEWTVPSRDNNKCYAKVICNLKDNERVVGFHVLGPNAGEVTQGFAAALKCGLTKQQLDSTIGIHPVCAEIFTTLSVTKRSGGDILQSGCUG
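Rat TrxR1, dispensed at 90 nM, was prereduced with 400 uM NADPH (final) for 5 min at ~22 deg C, then incubated with compound 15 min before 400 uM selenite. A first-read NADPH fluorescence drop versus no-compound background flagged substrates.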
TrxR1 inh-1: qHTS Assay for Inhibitors of Mammalian Selenoprotein Thioredoxin Reductase 1 (TrxR1): qHTS; Thioredoxin reductase 1, cytoplasmic (Rattus norvegicus), O89049; hit rate 1% among 390,000; AID 588453, 2011; Potency, µM (highest dose often 114 µM), hits mostly inhibitors; recombinant rTrxR1, NADPH fluorescence consumption, selenite substrate; further: nearly all actives have a fitted effect of over 65% in size
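Rat TrxR1 (90 nM in the dispensed reagent) was pre-reduced with 400 uM NADPH for 5 min at room temperature, then incubated with compound for 15 min. After 400 uM selenite was added, NADPH fluorescence (Ex 340/Em 450 nm) was followed for 8 min.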
PI4K2A block: qHTS for small molecular inhibitors of PI4K2A. Phosphatidylinositol 4-kinase type 2-alpha (Homo sapiens), Q9BTU6. purified PI4K2A, ADP-Glo luminescence, 1 h; stronger effect = lower value. activity change, negative = inhibition, % at 76.9 µM. hit rate 0.13% among 420,000; in the data active means activity change below about -50%; inconclusive means mostly about -30% to -49%
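Compounds are screened against recombinant PI4K2A using PI as substrate and ATP, the latter dispensed at 300 microM. Reactions run one hour at ambient temperature before ADP-Glo detection; full inhibition defined by wells lacking enzyme.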
GR inh: qHTS Assay for Inhibitors of Mammalian Selenoprotein Thioredoxin Reductase 1 (TrxR1): Counterassay in Glutathione Reductase (GR); shares compounds with TrxR1 inh-1; purified GR, DTNB reduction absorbance 405 nm kinetic; activity change, negative = inhibition, % at 57.1 µM; 55 tested, under 10 active; AID 652020, 2013
TrxR1 inh-2: qHTS Assay for Inhibitors of Mammalian Selenoprotein Thioredoxin Reductase 1 (TrxR1): Hit Validation in Primary Screen; shares compounds with TrxR1 inh-1; recombinant TrxR1, NADPH fluorescence consumption, selenite substrate; Potency, µM, most hits filed as inhibitors; hit rate 50% among 55
TrxR1 insulin MOA: qHTS Assay for Inhibitors of Mammalian Selenoprotein Thioredoxin Reductase 1 (TrxR1): Insulin MOA Assay | shares compounds with TrxR1 inh-1 | Potency, µM | hit rate 20% among 55 | TrxR1 Trx-coupled insulin reduction, NADPH absorbance 340 nm | AID 652037, 2013;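 active means compounds with a measured potency under 100 micromolar; inconclusive means filed, but no rule given; inactive means potency at or above that, or unmeasurable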
TrxR1 inh-3: qHTS Assay for Inhibitors of Mammalian Selenoprotein Thioredoxin Reductase 1 (TrxR1): DTNB Assay | shares compounds with TrxR1 inh-1 | purified TrxR1, DTNB reduction, A412 | Potency, µM | hit rate 90% among 55 | AID 652256, 2013;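 active means a half-inhibiting concentration could be measured and was below 100 µM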
Hits are given with their value; i = inactive; ? = inconclusive; nt = no result given. This is a sample that favours compounds with a hit; in the whole collection about 1.1% have one here. Unless noted, the call rests on the fitted dose curve; in most records, active means well fitted curve in the direction sought with a large enough effect; inconclusive means small, poorly fitted or top-dose-only effect, or another doubt; inactive means no such curve, though single readings can be large; an effect the other way counts as inactive or inconclusive.

SMILES	Integrin act MD	GALK inhibitor	LDHA block	TrxR1 substrate	TrxR1 inh-1	PI4K2A block	others
CCn1nc(-c2cccs2)nc2c(=O)n(C)c(=O)nc1-2	i	1.26µM	i	44.7µM	?	-60.7
Oc1ccc2c3c1O[C@H]1[C@@H](O)CC[C@@]4(O)[C@@H](C2)N(CC2CCC2)CC[C@]314	nt	nt	i	i	i	i
CNc1oc(-c2ccc(C)cc2)nc1P(=O)(OC)OC	nt	nt	i	nt	nt	nt
O=c1[nH]c(=S)[nH]c(O)c1/C=C1/C=c2ccccc2=N1	i	i	i	i	20µM	i
CC(C)(C)CC(C)(C)NCCc1ccccc1	nt	nt	i	nt	nt	nt
CCCc1[nH][nH]c(=O)c1C(c1ccc(Cl)cc1)C(C#N)C#N (configuration not stated)	i	i	i	i	3.16µM	i
CCOc1cc(/C=C2/C(=O)NC(=O)N(c3ccc(CC)cc3)C2=O)ccc1OC(=O)c1cccs1	i	i	i	i	18µM	i
O=C(c1ccc2nc(-c3ccco3)c(-c3ccco3)nc2c1)N1CCC2(CC1)OCCO2	i	i	i	i	4.47µM	i
COc1ccc(CNCCc2c[nH]c3ccc(OC)cc23)cc1	nt	nt	i	nt	nt	nt
N#Cc1c(-c2ccc([N+](=O)[O-])o2)no[n+]1[O-]	nt	nt	i	nt	nt	nt
CC1=C[C@@H]2c3cccc4[nH]cc(c34)C[C@H]2N(C)C1	i	i	i	i	2.5µM	i	GR inh=i;TrxR1 inh-2=?;TrxR1 insulin MOA=49µM;TrxR1 inh-3=2.2µM
C=CCN1CC[C@]23c4c5ccc(O)c4O[C@H]2C(=O)CC[C@@]3(O)[C@H]1C5	nt	i	i	i	?	i
Cc1c(C=C2C(=O)N(C)C(=O)N(C)C2=O)c(=O)n(-c2ccccc2)n1C	i	i	i	i	i	i
O=C(Nc1cccc(Cl)c1)N1C[C@H]2C[C@@H](C1)c1cccc(=O)n1C2	i	nt	i	i	i	i
Cc1ccc(-n2c(-c3nn(C)c(C)c3Cl)n[nH]c2=S)cc1	i	i	i	i	39.8µM	i
O=[N+]([O-])c1ccc(N2CCC(O)CC2)c2ccncc12	nt	nt	i	nt	nt	nt
Cc1ccc(/C=C2\C(=O)NC(=S)N(c3ccccc3F)C2=O)s1	i	i	-33	i	13µM	i
Cc1cccc(-n2nnnc2C2(NC3CCCCC3)CCCCC2)c1	nt	nt	i	nt	nt	nt
Cc1ccc(N2C(=O)/C(=C/c3ccc(CN(CCC#N)S(C)(=O)=O)o3)C(=O)NC2=S)cc1	i	i	i	i	10µM	i
